LDHA block = qHTS assay for inhibitors of human lactate dehydrogenase. L-lactate dehydrogenase A chain (Homo sapiens), P00338. purified LDHA, NADH/diaphorase-resazurin fluorescence; hits give low values. activity change, % (values are at about 110 or 230 µM). 480,000 tested, 0.15% active; in the data active = activity change below about -30%; inconclusive = mostly about -25% to -30%;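 note: plate controls were DMSO wells for no effect and wells without enzyme for full effect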
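LDH5 2 nM; NADH 0.06 mM, pyruvate 0.2 mM; 200 mM Tris pH 7.4, EDTA, Tween-20; 5 min RT. Detection: diaphorase 0.133 mg/mL + resazurin 37 µM, fluorescence ex540/em590 at 0 and 20 min; normalized to enzyme-free and DMSO wells.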
TrxR1 substrate = qHTS Assay for Substrates of Mammalian Selenoprotein Thioredoxin Reductase 1 (TrxR1): qHTS; Thioredoxin reductase 1, cytoplasmic (Rattus norvegicus), O89049; purified TrxR1 substrate turnover, NADPH consumption readout; Potency, µM (highest dose often 114 µM), inactives show at the top dose activity change, negative = substrate turnover; 390,000 tested, 0.01% active; AID 588456, 2011; note: potency is the fitted concentration of half-maximal effect; nearly all actives have a fitted effect of over 50% in size
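Rat TrxR1, dispensed at 90 nM, was prereduced with 400 uM NADPH (final) for 5 min at ~22 deg C, then incubated with compound 15 min before 400 uM selenite. A first-read NADPH fluorescence drop versus no-compound background flagged substrates.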
mIDH1 inhibitor = qHTS for Inhibitors of mutant isocitrate dehydrogenase 1 (IDH1): qHTS; Isocitrate dehydrogenase [NADP] cytoplasmic (Homo sapiens), O75874; IDH1-R132H enzyme, NADPH consumption, diaphorase/resazurin fluorescence; Potency, µM (top dose mostly 76.6 µM), inactives show at the highest dose activity change, negative = inhibition, usual class: inhibitors; 390,000 tested, 0.093% active; AID 602179, 2012; note: potency is the fitted concentration of half-maximal effect; nearly all actives have a fitted effect of over 65% in size
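IDH1-R132H (0.5 ug/mL dispensed) in pH 7.5 Tris buffer was preincubated 30 min with compound, then given a substrate mix of 0.016 mM NADPH and 2 mM alpha-KG for 80 min at room temperature; remaining NADPH was read by diaphorase/resazurin fluorescence.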
PKM2 activator = qHTS Assay for Activators of Human Muscle isoform 2 Pyruvate Kinase | Pyruvate kinase PKM (Homo sapiens), P14618 | purified PKM2, Kinase-Glo ATP luminescence, activation; response scale: 0% is enzyme alone, no compound | Potency, µM (series often up to 57.5 µM), inactives show at the highest dose activation, hits mostly activators | 260,000 tested, 0.34% active | AID 1631, 2009; note: potency is the fitted concentration of half-maximal effect; nearly all actives have a fitted effect of over 55% in size
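ATP formation by purified human PK-M2, quantified via coupled luciferase luminescence after 1 h at room temperature with 0.1 mM ADP and 0.5 mM PEP final.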
rTrxR1 inhibitor = qHTS Assay for Inhibitors of Mammalian Selenoprotein Thioredoxin Reductase 1 (TrxR1): qHTS; 390,000 tested, 1% active; AID 588453, 2011; Potency, µM (titrated, usually from 114 µM), without a hit: top-dose activity change, negative = inhibition, usual class: inhibitors; recombinant rTrxR1, NADPH fluorescence consumption, selenite substrate; note: potency is the fitted concentration of half-maximal effect; nearly all actives have a fitted effect of over 65% in size
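Rat TrxR1 (90 nM in the dispensed reagent) was pre-reduced with 400 uM NADPH for 5 min at room temperature, then incubated with compound for 15 min. After 400 uM selenite was added, NADPH fluorescence (Ex 340/Em 450 nm) was followed for 8 min.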
GLS inh = qHTS for Inhibitors of Glutaminase (GLS); GLS enzymatic activity, qHTS titration; Potency, µM (titrated, usually from 45.5 µM), for inactives: at the highest dose activity change, negative = inhibition, most hits filed as inhibitors; 410,000 tested, 0.21% active; note: potency is the fitted concentration of half-maximal effect
Target sequence (O94925 whole entry, looked up): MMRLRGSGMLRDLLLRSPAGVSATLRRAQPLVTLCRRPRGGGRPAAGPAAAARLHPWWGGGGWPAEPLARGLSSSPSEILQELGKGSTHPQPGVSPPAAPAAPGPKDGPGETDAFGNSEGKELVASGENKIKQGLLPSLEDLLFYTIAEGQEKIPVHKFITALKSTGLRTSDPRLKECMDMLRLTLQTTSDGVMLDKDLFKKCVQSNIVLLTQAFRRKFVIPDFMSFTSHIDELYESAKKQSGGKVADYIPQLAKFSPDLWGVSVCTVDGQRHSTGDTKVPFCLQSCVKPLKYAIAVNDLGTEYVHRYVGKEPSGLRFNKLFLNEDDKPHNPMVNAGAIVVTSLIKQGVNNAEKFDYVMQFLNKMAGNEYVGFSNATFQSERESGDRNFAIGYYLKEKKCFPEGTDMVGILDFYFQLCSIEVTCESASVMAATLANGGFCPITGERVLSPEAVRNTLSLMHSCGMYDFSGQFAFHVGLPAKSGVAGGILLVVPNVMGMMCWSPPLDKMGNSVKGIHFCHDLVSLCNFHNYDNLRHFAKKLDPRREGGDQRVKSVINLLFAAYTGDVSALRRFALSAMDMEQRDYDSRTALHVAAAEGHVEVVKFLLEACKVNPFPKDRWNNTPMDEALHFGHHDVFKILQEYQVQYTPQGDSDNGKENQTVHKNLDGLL
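Assay buffer: 45 mM KH2PO4 pH 8.2, 0.02% Tween-20. hKGA acts on L-glutamine (1 mM solution added); product glutamate is reported by an oxidase/peroxidase Amplex Red coupling, with fluorescence taken at baseline and 30 min.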
Starred values were filed as active, the others as inactive; ? = inconclusive; nt = no result given; [ ] = remark or other dose. Only some compounds are listed: those with a hit (about 1.4% of all), similar ones and a draw of the others. Unless noted, calls come from the whole dose curve; as a rule, active = well fitted curve in the direction sought with a large enough effect; inconclusive = small, poorly fitted or top-dose-only effect, or another doubt; inactive = no such curve, though single readings can be large; an effect the other way counts as inactive or inconclusive. Unless noted, % is set by controls: 0 for no effect and ±100 for the full control effect.

SMILES	LDHA block	TrxR1 substrate	mIDH1 inhibitor	PKM2 activator	rTrxR1 inhibitor	GLS inh
O=C(O)c1ccc(/C=C/C(=O)c2cccs2)cc1	-8	nt	nt	nt	nt	nt
Cc1ccc(N(CC(=O)NCC2CCCO2)S(=O)(=O)c2ccccc2)cc1 (stereo not given)	-3	nt	nt	nt	nt	nt
Cc1ccc(C)c(C(=O)c2sc(Nc3ccccc3)nc2N)c1	-3	nt	nt	nt	nt	nt
CNC(=S)N1N=C(c2ccc(C)cc2)CC1c1ccc(OC)cc1 (stereo not given)	-3	-12%	1%	22µM*	-10%	7%
O=C(NCC1COc2ccccc2O1)c1cc(S(=O)(=O)N2CCOCC2)ccc1F (stereo not given)	0	18%[57.1 µM]	-1%	nt	20%	-5%
CS(=O)(=O)c1ccc2nc(NC(=O)CSCc3ccccc3)sc2c1	-4	nt	nt	nt	nt	nt
CCN(Cc1ccc(Br)s1)C(=O)Cn1nnc(-c2ccccc2)n1	27	nt	nt	nt	nt	nt
COC(CN(C(=O)CCl)C(C(=O)NC1CCCCC1)c1ccc(Cl)cc1)OC (stereo not given)	-6	-10%	5%	0%	35µM*	4%
O=S(=O)(Nc1ccc(Cl)cc1)c1ccc2c(c1)CCO2	-2	3%	4%	18µM*	18%	10%
Cc1cc(Nc2cccc(Cl)c2)nc2ccc(NC(=O)CC3CCCCC3)cc12	10	nt	nt	nt	nt	nt
CC(/C=N/NC(=O)Cc1cccs1)=C\c1ccccc1	-4	-5%	4%	1%	-11%	0%
N#CC1=C(S)N(c2ccccc2)C(c2ccc(-c3cccc(Cl)c3)o2)NC1=O (stereo not given)	-1	-4%	41µM*	1%	40µM*	18%
COc1ccc(C2C(C#N)=C(N)N(c3sc4c(c3C#N)CCCC4)C3=C2C(=O)CC(C)(C)C3)cc1 (stereo not given)	-6	-5%	-10%	-3%	-15%	-6%
CCCn1c(N)c(N2CCCCC2)c(=O)n(CC(=O)Nc2ccc(C(C)=O)cc2)c1=O	-8	4%	-2%	nt	14%	4.5µM*
Cc1c(NS(=O)(=O)c2ccccc2)cc(Cl)c(O)c1C	14	8%	0%	2%	25µM*	63%
Fc1ccccc1N=C1NN=C(c2ccccc2)CS1	0	-11%	-26%	-1%	4%[57.1 µM]	-4%
Cc1nnc(SCC2=C(C(=O)O)N3C(=O)C(NC(=O)COc4ccccc4)C3SC2)s1 (stereo not given)	-9	0%[57.1 µM]	-3%	nt	7.9µM*	-6%
Oc1ccc(N=Nc2ccccc2)o1	-4	-11%	-9%	nt	32µM*	24%
O=C(c1ccco1)N1CCN(Cc2cccc(F)c2)CC1	-32*	21%	5%	-2%	18%	13%
O=C(O)c1ccccc1SCc1ccccc1Cl	-1	nt	nt	nt	nt	nt
CCCn1c(=O)c2ccc(C(=O)NCC(C)C)cc2n2c(SCc3ccc(F)cc3)nnc12	-34*	nt	nt	nt	nt	nt
Cc1nc([N+](=O)[O-])c(SCC(O)CCl)n1Cc1ccc(Cl)cc1 (stereo not given)	-6	3%[57.1 µM]	-1%	-2%	14%[57.1 µM]	1%
COC(=O)C1Cc2ccccc2CN1C(=O)CCl (stereo not given)	0	7%[57.1 µM]	21%	-9%	14µM*	7%
COc1ccc(S(=O)(=O)Nc2cc(OC(F)F)c(OC)cc2C(=O)O)cc1Br	-1	nt	nt	nt	nt	nt
CC1CCCCC1NC(=O)/C=C/c1cccs1 (stereo not given)	10	nt	nt	nt	nt	nt
SMILES	LDHA block	TrxR1 substrate	mIDH1 inhibitor	PKM2 activator	rTrxR1 inhibitor	GLS inh
O=S(=O)(NCc1cc2cc(F)ccc2s1)c1ccc(Br)s1	1	nt	nt	nt	nt	nt
CC(C)c1ccc(S(=O)(=O)/N=C2/C=C(Sc3ncn[nH]3)C(=O)c3ccccc32)cc1	38	14µM*	20%	-28%	?	11%
Cc1ccc2nc(-c3ccsc3)c(NC3CCCC3)n2c1	-9	68%	1%	2%	36%	1.6µM*
Cc1c(CC(=O)N2CCCCC2)c(=O)oc2cc(O)ccc12	3	925%	0%	nt	56µM*	6%
Cc1ccc(-c2cc(C(=O)N3CCN(C(=O)c4ccco4)CC3)c3ccccc3n2)o1	-15	nt	nt	nt	nt	nt
CC(=O)c1cccc(NC(=O)Cc2csc(-n3nc(C)c(Cc4ccccc4)c3C)n2)c1	2	nt	nt	nt	nt	nt
CCc1cc(=O)n(CC(=O)Nc2ccc(F)cc2)c(-c2ccccc2)n1	-1	nt	nt	nt	nt	nt
CNc1cccccc1=S	12	-2%	-3%	13%	7.9µM*	-4%
Cc1ccccc1-c1nc(CS(=O)CC(=O)NC(C)CCc2ccccc2)c(C)o1 (stereo not given)	-1	9%	15%	nt	2.2µM*	-9%
CCCNC(=O)COC(=O)c1ccccc1C(=O)c1ccc(Cl)c([N+](=O)[O-])c1	-3	4%	3%	0%	50µM*	7%
O=C(/C=C/c1ccco1)N(Cc1ccc(Cl)cc1)C1CCS(=O)(=O)C1 (stereo not given)	-2	5%	15%	?	25µM*	-6%
Cc1ccc(C(=O)Sc2nc(C)cc(C)n2)cc1	7	nt	nt	nt	nt	nt
COc1cc(OC)c2c(=O)cc(-c3ccccc3)oc2c1	5	16%	0%	-11%	-8%	4%
CC(=O)c1sc(NC(C)C)c(C#N)c1N	2	nt	nt	nt	nt	nt
COc1ccc(S(=O)(=O)Nc2cc(C)c(O)c(S(=O)(=O)c3ccccc3)c2)cc1	12	1%[57.1 µM]	0%	-7%	1%[57.1 µM]	53%
CC(=O)c1ccc(OCC(C)C)c(CC(C(N)=O)C(N)=O)c1	-9	-1%	-6%	-5%	13%	-14%
CC(=O)OC1(C(C)=O)CCC2C3CC(C(F)(F)F)C4=CC(=O)CCC4(C)C3CCC21C (stereo not given)	-8	0%	-4%	nt	16µM*	-1%
c1cncc(CSc2nnc3ccc(-c4cccs4)nn23)c1	-5	7%	-13%	25µM*	29%	-9%
O=C(O)c1ccccc1Nc1cc(Cl)c2nonc2c1[N+](=O)[O-]	2	-14%	2%	3%	1.6µM*	-4%
CN1C2C=C3C(C#N)=C(N)C(C#N)(C#N)C(c4ccc(Br)cc4)C3C1CC2 (stereo not given)	5	14%	-21%	2%	-16%	13%

Screening results deposited in PubChem by National Center for Advancing Translational Sciences (NCATS).
